Assay results: PubChem BioAssay (EPA / NIEHS)
Activity calls are given as the source filed them. Rule for the calls: active = hit-call score of the fitted dose curve at least 0.9, where 1 is the maximum; inactive = score below 0.9.

Legend:
[1] = BSK_3C_SRB: Viability Assessment in the BioMAP Diversity Plus: 3C Assay (AID 2283023); settings: primary human endothelial cells (HUVEC);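 note: fitted both ways against DMSO so a hit may be signal rise or drop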
Outline: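 Absorbance at 560 nm of sulforhodamine B-stained (0.1%) total protein served as a cytotoxicity readout in human umbilical vein endothelial cells, 24 h after chemical treatment. Signal was fitted bidirectionally relative to DMSO.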

[2] = read-out: Matrix Metallopeptidase 1 (MMP1), MMP1 (gene 4312); test: BSK_BE3C_MMP1: BioMAP Diversity Plus: BE3C Assay for Matrix Metallopeptidase 1 (MMP1) Biomarker Activity (AID 2283024); settings: primary human bronchial epithelial cells; actives raise or lower the signal
Outline: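 Human bronchial epithelial cells (BE3C system) exposed to compound for 24 h; MMP1 then quantified by ELISA. Activity was fitted in both directions relative to DMSO.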

[3] = BSK_3C_Vis: BioMAP Diversity Plus: 3C Assay for Morphology Visualization (AID 2283025); settings: primary human endothelial cells (HUVEC);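 note: fitted both ways so gain or loss versus DMSO counts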;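 for AC50: light microscopy image of cell morphology used as background control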
Outline: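 Chemicals were added to primary human umbilical vein endothelium, cells were incubated 24 h, and morphology was then visualized by light microscopy. Gain or loss of signal was fitted bidirectionally relative to DMSO.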

[4] = read-out: Pselectin, SELP (gene 6403); test: BSK_4H_Pselectin: BioMAP Diversity Plus: 4H Assay for Pselectin Biomarker Activity (AID 2283026); settings: primary human endothelial cells (HUVEC); actives raise or lower the signal
Outline: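 ELISA read-out of P-selectin on human umbilical vein endothelium after 24 h of dosing. Values derive from bidirectional fitting relative to DMSO. Parallel SRB protein staining flagged overt cytotoxicity.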

[5] = BSK_4H_SRB: Viability Assessment in the BioMAP Diversity Plus: 4H Assay (AID 2283027); settings: primary human endothelial cells (HUVEC);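 note: cells exposed to compound for 24 h before staining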
Outline: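 Absorbance at 560 nm of SRB-stained total protein served as the viability read-out in confluent primary human umbilical vein endothelium 24 h after chemical treatment. Curves were fitted bidirectionally against DMSO as negative control.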

[6] = BSK_BE3C_SRB: Viability Assessment in the BioMAP Diversity Plus: BE3C Assay (AID 2283028); settings: primary human bronchial epithelial cells
Outline: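 Cells (human bronchial epithelial, primary) are treated with chemicals, and after 24 h the parallel cultures are fixed in 10% TCA. These are then stained with 0.1% SRB and read at 560 nm. Gain or loss of signal is fitted relative to DMSO.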

[7] = read-out: Thrombomodulin, THBD (gene 7056); test: BSK_3C_Thrombomodulin: BioMAP Diversity Plus: 3C Assay for Thrombomodulin Biomarker Activity (AID 2283029); settings: primary human endothelial cells (HUVEC); actives raise or lower the signal
Outline: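 Read-out is ELISA of thrombomodulin on human umbilical vein endothelium 24 h after chemical dosing. Gain or loss of signal is scored relative to DMSO. Overt cytotoxicity is checked in parallel cultures by sulforhodamine B staining.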

[8] = read-out: Urokinase-type plasminogen activator receptor (uPAR), PLAUR (gene 5329); test: BSK_4H_uPAR: BioMAP Diversity Plus: 4H Assay for Urokinase-type plasminogen activator receptor (uPAR) Biomarker Activity (AID 2283030); settings: primary human endothelial cells (HUVEC); actives raise or lower the signal
Outline: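 Cell-surface uPAR ELISA signal, measured 24 h after dosing human umbilical vein endothelial cells, was analyzed with bidirectional fitting relative to DMSO. Parallel SRB staining of total protein tracked overt cytotoxicity.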

[9] = read-out: Vascular endothelial growth factor receptor 2 (Homo sapiens) (UniProt P35968); test: BSK_4H_VEGFRII: BioMAP Diversity Plus: 4H Assay for Vascular endothelial growth factor receptor 2 (VEGFR2) Biomarker Activity (AID 2283031); settings: primary human endothelial cells (HUVEC); actives raise or lower the signal
Outline: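 ELISA read-out of VEGFRII in primary human umbilical vein endothelium, taken 24 h after chemical treatment. Responses are expressed relative to DMSO, with bidirectional fitting.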

[10] = read-out: Vascular cell adhesion molecule 1 (VCAM1), VCAM1 (gene 7412); test: BSK_4H_VCAM1: BioMAP Diversity Plus: 4H Assay for Vascular cell adhesion molecule 1 (VCAM1) Biomarker Activity (AID 2283033); settings: primary human endothelial cells (HUVEC); actives raise or lower the signal;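 note: cell-surface VCAM-1 protein measured by ELISA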
Outline: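 ELISA read-out of VCAM-1 on human umbilical vein endothelium 24 hours after chemical dosing; gain or loss of signal was fitted relative to DMSO, with sulforhodamine B staining of parallel cultures flagging overt cytotoxicity.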

[11] = read-out: Interferon-gamma inducible Protein 10 (IP10), CXCL10 (gene 3627); test: BSK_BE3C_IP10: BioMAP Diversity Plus: BE3C Assay for Interferon-gamma inducible Protein 10 (IP10) Biomarker Activity (AID 2283034); settings: primary human bronchial epithelial cells; actives raise or lower the signal
Outline: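 Chemical is dosed onto human lung bronchial epithelial primary cells, cultures are incubated 24 h, and IP-10 is then quantified by ELISA. Gain or loss of signal is fitted in both directions relative to DMSO.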

[12] = read-out: Monokine induced gamma interferon (MIG), CXCL9 (gene 4283); test: BSK_BE3C_MIG: BioMAP Diversity Plus: BE3C Assay for Monokine induced gamma interferon (MIG) Biomarker Activity (AID 2283035); settings: primary human bronchial epithelial cells; actives raise or lower the signal;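 note: MIG protein measured by ELISA in BE3C cultures after 24 h of dosing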
Outline: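 MIG level was determined by ELISA after 24 h chemical treatment of primary human bronchial epithelial cells. Values were fitted bidirectionally with DMSO as the negative control and activity baseline.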

[13] = read-out: Transforming growth factor beta 1 (TGFb1), TGFB1 (gene 7040); test: BSK_BE3C_TGFb1: BioMAP Diversity Plus: BE3C Assay for Transforming growth factor beta 1 (TGFb1) Biomarker Activity (AID 2283036;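 note: TGF-b1 protein level measured by ELISA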); settings: primary human bronchial epithelial cells; actives raise or lower the signal
Outline: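 Primary human lung bronchial epithelial cells; compound exposure 24 h; TGF-b1 by ELISA; bidirectional fit, DMSO baseline. Parallel SRB total-protein staining for cytotoxicity.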

[14] = read-out: Plasminogen activator inhibitor-1 (PAI1), SERPINE1 (gene 5054); test: BSK_BE3C_PAI1: BioMAP Diversity Plus: BE3C Assay for Plasminogen activator inhibitor-1 (PAI1) Biomarker Activity (AID 2283037); settings: primary human bronchial epithelial cells; actives raise or lower the signal
Outline: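 Primary human lung bronchial epithelial cells; chemical dosing; 24 h; PAI-1 measured by ELISA; bidirectional fit referenced to DMSO as negative control.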

[15] = read-out: urokinase plasminogen activator (uPA), PLAU (gene 5328); test: BSK_BE3C_uPA: BioMAP Diversity Plus: BE3C Assay for urokinase plasminogen activator (uPA) Biomarker Activity (AID 2283038); settings: primary human bronchial epithelial cells; actives raise or lower the signal;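 note: uPA protein level quantified by ELISA in cell cultures; uPA read one day after compound addition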
Outline: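 Bronchial epithelial cells (human, primary); chemical 24 h; uPA by ELISA; bidirectional fit vs DMSO. SRB (0.1%, after 10% TCA fixation, 560 nm) in parallel cultures for cytotoxicity.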

[16] = read-out: Urokinase-type plasminogen activator receptor (uPAR), PLAUR (gene 5329); test: BSK_BE3C_uPAR: BioMAP Diversity Plus: BE3C Assay for Urokinase-type plasminogen activator receptor (uPAR) Biomarker Activity (AID 2283039); settings: primary human bronchial epithelial cells; actives raise or lower the signal;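 note: cells exposed to compound for one day before measurement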
Outline: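 Human bronchial epithelial primary cells; chemical exposure 24 h; uPAR by ELISA; bidirectional fit vs DMSO control.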

[17] = read-out: Interleukin-6 (IL6), IL6 (gene 3569); test: BSK_CASM3C_IL6: BioMAP Diversity Plus: CASM3C Assay for Interleukin-6 (IL6) Biomarker Activity for (AID 2283040); settings: primary human coronary artery smooth muscle cells; actives raise or lower the signal
[18] = read-out: Tissue plasminogen activator (tPA), PLAT (gene 5327); test: BSK_BE3C_tPA: BioMAP Diversity Plus: BE3C Assay for Tissue plasminogen activator (tPA) Biomarker Activity (AID 2283041); settings: primary human bronchial epithelial cells; actives raise or lower the signal;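 note: tPA level quantified by ELISA one day after compound addition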
Outline: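 Primary human lung bronchial epithelial cultures receive test chemical; after 24 h, tPA is quantified by ELISA, and gain or loss of signal is fitted bidirectionally relative to DMSO baseline.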

[19] = read-out: Interleukin-8 (IL8), CXCL8 (gene 3576); test: BSK_CASM3C_IL8: BioMAP Diversity Plus: CASM3C Assay for Interleukin-8 (IL8) Biomarker Activity (AID 2283042); settings: primary human coronary artery smooth muscle cells; actives raise or lower the signal;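 note: IL-8 protein level quantified by ELISA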
[20] = read-out: Human Leukocyte Antigen - DR isotype (HLADR), HLA-DRA (gene 3122); test: BSK_BE3C_HLADR: BioMAP Diversity Plus: BE3C Assay for Human Leukocyte Antigen - DR isotype (HLADR) Biomarker Activity (AID 2283032); settings: primary human bronchial epithelial cells; actives raise or lower the signal
Outline: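 ELISA read-out of HLA-DR on human lung bronchial epithelial primary cells, measured 24 h post-dosing. Both increases and decreases were scored relative to DMSO vehicle.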

Measured: AC50

CCCN(CCC)N=O
inactive: [1] | [2] | [3] | [4] | [5] | [6] | [7] | [8] | [9] | [10] | [11] | [12] | [13] | [14] | [15] | [16] | [17] | [18] | [19]

Cc1cccc([N+](=O)[O-])c1
inactive: [1] | [2] | [3] | [4] | [5] | [6] | [7] | [8] | [20] | [10] | [11] | [12] | [13] | [14] | [15] | [16] | [17] | [18] | [19]

Cc1cccc(C)c1N
inactive: [1] | [2] | [3] | [4] | [5] | [6] | [7] | [8] | [9] | [10] | [11] | [12] | [13] | [14] | [15] | [16] | [17] | [18] | [19]

ClC1=C(Cl)[C@]2(Cl)[C@@H]3[C@@H]4C[C@@H]([C@H]5O[C@@H]45)[C@@H]3[C@@]1(Cl)C2(Cl)Cl
inactive: [2] | [4] | [5] | [6] | [7] | [8] | [9] | [10] | [11] | [12] | [13] | [14] | [15] | [16] | [17] | [18] | [19]
active: [1] 12.5 µM | [3] 13.7 µM

ClC1=C(Cl)[C@]2(Cl)[C@@H]3[C@@H](Cl)[C@H]4O[C@H]4[C@@H]3C1(Cl)C2(Cl)Cl
inactive: [2] | [3] | [4] | [5] | [6] | [7] | [8] | [9] | [10] | [11] | [12] | [13] | [14] | [15] | [16] | [17] | [18] | [19]
active: [1] 11.9 µM
